# Source: PubChem BioAssay AID624151 (Broad Institute, 2012)
# The whole screen tested about 28,000 compounds, of which about 410 (1.5%) were called active. Rule as the data show it: active = activation above about 52%; inconclusive = no clear call, values can overlap the other calls; inactive = below that. This excerpt belongs to a sample that is enriched for actives.
# Experiment: mutant p53 pathway re-activators, primary screen, cell-based, SW480, luciferase, single point, HTS (AID 624151)
# Settings: SW480 PUMA-promoter luciferase, p53 mutant reactivation; at 9.98 µM; hits give high values
row,Structure (SMILES),activation
1,Cc1cc(=O)oc2cc(OC(C)C(=O)Nc3ccc(Cl)c(C(F)(F)F)c3)ccc12 (stereo not drawn),0.711% (inactive)
2,CC(=O)c1cccc(NC(=O)C(C)N(c2ccc(C)cc2)S(C)(=O)=O)c1 (stereo not drawn),0.89% (inactive)
3,C[C@H]1CN([C@@H](C)CO)C(=O)c2cc(C3=CCCC3)cnc2O[C@H]1CN(C)Cc1ccccc1C(=O)O,16.5% (inactive)
4,COc1ccccc1CC(=O)Nc1ccc(-c2nnc(-c3ccc(C)cc3)o2)cc1,-31.3% (inactive)
5,COc1ccc(NC(=O)Cn2cnc3sc(C)c(C)c3c2=O)cc1,4.48% (inactive)
6,COc1ccccc1NC(=O)CN(c1ccc(Br)c(C)c1)S(C)(=O)=O,7.45% (inactive)
7,CCOC(=O)c1c(NC(=S)Nc2cnccn2)sc2c1CCCCCC2,-14.1% (inactive)
8,COC(=O)c1cc(OC)c(OC)cc1NC(=O)c1cc(-c2ccc(C)o2)nc2ccccc12,21.7% (inactive)
9,CNC[C@H]1Oc2cc(C#CC(C)(C)O)ccc2S(=O)(=O)N([C@@H](C)CO)C[C@@H]1C,15.9% (inactive)
10,O=C1c2ccccc2C(=O)N1CCCc1nc2ccccc2c(=O)n1-c1nc2ccccc2s1,102% (active)
11,C[C@H](CO)N1C[C@H](C)[C@H](CN(C)Cc2cccc(C(=O)O)c2)Oc2ncc(-c3ccccc3F)cc2C1=O,5.45% (inactive)
12,CC(C)C#Cc1ccc2c(c1)O[C@@H](CN(C)Cc1ccncc1)[C@@H](C)CN([C@@H](C)CO)S2(=O)=O,-4.79% (inactive)
13,COC(=O)COc1cccc(NC(=O)c2cc(OC)c(OC)c(OC)c2)c1,9.43% (inactive)
14,COc1ccc(OC)c(S(=O)(=O)N(C)CC(=O)Nc2cccc(Cl)c2C)c1,-5.43% (inactive)
15,CCCN(C)C[C@@H]1Oc2cc(-c3cccc(C#N)c3)ccc2S(=O)(=O)N([C@@H](C)CO)C[C@@H]1C,2.45% (inactive)
16,C[C@@H]1CN([C@@H](C)CO)S(=O)(=O)c2ccc(/C=C/c3ccccc3)cc2O[C@@H]1CN(C)C(=O)Nc1cc(F)ccc1F,-25.7% (inactive)
17,CN(C)c1ccc(NC(=O)CSc2nc3c(c(C(F)(F)F)c2C#N)CCCCCC3)cc1,-6.67% (inactive)
18,COC(=O)c1c(NC(=S)Nc2ccc(OC)cc2[N+](=O)[O-])sc2c1CCC(C)C2 (stereo not drawn),4.27% (inactive)
19,COc1ccc(NC(=O)CSc2nncc3ccccc23)c([N+](=O)[O-])c1,4.65% (inactive)
20,CC(=O)Oc1ccc(C(=O)N(C(=O)c2ccc(OC(C)=O)cc2)c2cc(C)ccn2)cc1,6.89% (inactive)
21,Cc1ccc(NC(=O)CCCN2C(=O)c3ccccc3C2=O)cc1,11.8% (inactive)
22,O=C(NCc1ccccn1)c1ccccc1C(=O)c1ccccc1,-9.74% (inactive)

row,Structure (SMILES),activation
1,COc1ccc(OC(C)C(=O)Nc2cccnc2)cc1 (stereo not drawn),-3.84% (inactive)
2,Cc1ccc2nc(-c3ccncc3)cc(C(=O)NCc3ccccn3)c2c1,-3.82% (inactive)
3,Cn1c(SCC(=O)Nc2c(Cl)cccc2Cl)nnc1-c1ccc(NC(=O)c2ccc(F)cc2)cc1,-1.4% (inactive)
4,O=C(CSc1nnc2ccc3ccccc3n12)Nc1ccc2c(c1)OCCO2,64.7% (active)
5,CCCNC(=O)N(C)C[C@@H]1Oc2ncc(-c3ccccc3F)cc2C(=O)N([C@@H](C)CO)C[C@H]1C,16.1% (inactive)
6,COc1c(O)cc2oc(-c3ccc(O)c(O)c3)cc(=O)c2c1O,89.5% (active)
7,O=C(CC(C(=O)O)N1CCNCC1)Nc1cccc(Cl)c1 (stereo not drawn),13.8% (inactive)
8,C[C@@H]1CN([C@@H](C)CO)C(=O)c2cc(/C=C/c3ccccc3)cnc2O[C@H]1CN(C)C(=O)Nc1ccc(C(F)(F)F)cc1,-18.8% (inactive)
9,COc1ccc(C#Cc2cnc3c(c2)C(=O)N([C@H](C)CO)C[C@H](C)[C@@H](CN(C)C)O3)cc1,0.282% (inactive)
10,O=C(CSc1nnc(-c2ccccc2)n1-c1ccccc1)c1cccc([N+](=O)[O-])c1,-1.58% (inactive)
11,O=C(C[C@H]1C[C@H]2c3cc(NC(=O)Nc4ccccc4F)ccc3O[C@H]2[C@H](CO)O1)NCc1ccccn1,3.57% (inactive)
12,Cc1cc(=O)oc2cc(OC(C)C(=O)Nc3ccc(N4CCOCC4)cc3)ccc12 (stereo not drawn),7.05% (inactive)
13,CC(=O)OC[C@H]1O[C@@H](Oc2c(-c3ccc(O)c(O)c3)oc3cc(O)cc(O)c3c2=O)[C@H](O)[C@@H](O)[C@@H]1O,7.83% (inactive)
14,CCn1c(SCC(=O)O)nc2sc3c(c2c1=O)CC(C)(C)OC3,17.9% (inactive)
15,C[C@@H]1CCCCO[C@@H](CN(C)S(=O)(=O)c2cn(C)cn2)[C@H](C)CN([C@H](C)CO)C(=O)c2cc(NC(=O)NC3CCCCC3)ccc2O1,17% (inactive)
16,COc1cccc(C#Cc2cnc3c(c2)C(=O)N([C@@H](C)CO)C[C@H](C)[C@@H](CN(C)C(C)=O)O3)c1,1.26% (inactive)
17,Cc1ccnc(NCc2ccc(N(C)C)cc2)c1,45.6% (inactive)
18,Cc1ccc(C(C)C)cc1OCC(O)Cn1cnc2ccccc21 (stereo not drawn),-15.4% (inactive)
19,CC(=O)Nc1ccc(NC(=O)CSc2nnc3c4cc(Br)ccc4n(C)c3n2)cc1,-24.7% (inactive)
20,Cc1ccccc1-n1c(C)cc(/C=C2\NC(=O)NC2=O)c1C,22.9% (inactive)
21,CNC[C@H]1Oc2ncc(-c3ccccc3C)cc2C(=O)N([C@@H](C)CO)C[C@@H]1C,6.16% (inactive)
22,CCOc1ccc2c(=O)c(Oc3ccccc3Br)coc2c1,53.9% (active)

row,Structure (SMILES),activation
1,Cc1ccccc1-c1ccc2c(c1)O[C@@H](CN(C)C(=O)Nc1ccc(F)cc1)[C@H](C)CN([C@@H](C)CO)S2(=O)=O,-36.4% (inactive)
2,CCCC#Cc1cnc2c(c1)C(=O)N([C@H](C)CO)C[C@H](C)[C@@H](CN(C)C(=O)c1cccnc1)O2,2.84% (inactive)
3,C/C=C/c1ccc2c(c1)O[C@H](CN(C)Cc1cccc(F)c1)[C@H](C)CN([C@H](C)CO)S2(=O)=O,-12.7% (inactive)
4,Cc1ccc([N+](=O)[O-])cc1NC(=O)CSC1=NCCS1,-5.18% (inactive)
5,O=C(CS(=O)(=O)c1ccccc1)Nc1ccc2c(c1)OCCO2,61.6% (active)
6,COC(=O)c1cc(OC)c(OC)cc1NC(=O)COc1ccc(Cl)cc1,-22.9% (inactive)
7,COc1cccc(C#Cc2cnc3c(c2)C(=O)N([C@@H](C)CO)C[C@H](C)[C@H](CN(C)CC2CC2)O3)c1,4.89% (inactive)
8,C[C@H]1CN([C@@H](C)CO)C(=O)c2cc(-c3ccc(C#N)cc3)cnc2O[C@@H]1CN(C)Cc1ccncc1,-0.372% (inactive)
9,COc1ccc2c(c1)C(=O)CC(c1ccccc1)O2 (stereo not drawn),60.3% (active)
10,CC(=O)N1C(=S)NC(=O)/C1=C/c1c(Cl)cccc1Cl,-5.19% (inactive)
11,CCc1cc(C(=O)OC)c(NC(=S)Nc2ccc(OC)cc2[N+](=O)[O-])s1,62.7% (active)
12,COc1cccc(C#Cc2cnc3c(c2)C(=O)N([C@@H](C)CO)C[C@H](C)[C@@H](CN(C)C(=O)C2CCC2)O3)c1,9.52% (inactive)
13,C[C@H](CO)N1C[C@H](C)[C@H](CN(C)C(=O)c2cnccn2)Oc2cc(C3=CCCC3)ccc2S1(=O)=O,3.46% (inactive)
14,COc1ccc(S(=O)(=O)N(C)CC(=O)Nc2ccc3c(c2)OCCO3)cc1OC,-12.9% (inactive)
15,Cc1cc(=O)[nH]c(SCCCOc2ccccc2-c2ccccc2)n1,-15.4% (inactive)
16,Cc1csc2nc(SCC(=O)Nc3ccc([N+](=O)[O-])cc3)[nH]c(=O)c12,15.6% (inactive)
17,O=C1c2ccccc2C(=O)N1CCCn1c2ccccc2c2nc3ccc([N+](=O)[O-])cc3cc21,9.36% (inactive)
18,COc1ccc(N(CC(=O)Nc2ccccc2F)S(C)(=O)=O)cc1,-10.8% (inactive)
19,O=C(CSc1ncnc2sc3c(c12)CCCC3)Nc1ccc(F)c(Cl)c1,0.113% (inactive)
20,C[C@H](O)C#Cc1cnc2c(c1)C(=O)N([C@@H](C)CO)C[C@H](C)[C@H](CN(C)C(=O)c1ccccc1)O2,10.7% (inactive)
21,O=C(O)CCSc1nnc2c(n1)[nH]c1ccccc12,-2.83% (inactive)
22,CC(=O)CCc1c(C)[nH]c2ccc(C)cc2c1=O,14.2% (inactive)

row,Structure (SMILES),activation
1,CC(C(=O)Nc1nccs1)C1SC(=O)NC1=O (stereo not drawn),1.73% (inactive)
2,COc1ccccc1NC(=O)CSc1ncc(-c2ccccc2)nn1,36.5% (inactive)
3,COc1ccccc1NC(=O)CSc1n[nH]c(C)n1,-9.46% (inactive)
4,Cc1ccc(-c2nnc(SCC(=O)Nc3ccccc3OC(F)F)o2)cc1,102% (active)
5,Cc1ccc(S(=O)(=O)Nc2ccc3c(c2)C(=O)N([C@H](C)CO)C[C@@H](C)[C@H](CN(C)S(=O)(=O)c2ccc(C)cc2)OCCCC[C@@H](C)O3)cc1,-37.2% (inactive)
6,O=C(COc1ccc([N+](=O)[O-])cc1)Nc1ccc2oc(-c3cccc(F)c3)nc2c1,43.6% (inactive)
7,CC(C)c1cnc(NC(=O)Cc2ccccc2)s1,118% (active)
8,Cc1cc(C)cc(OCC(=O)Nc2cccc(-c3nnc(-c4ccccc4)o3)c2)c1,90.4% (active)
9,Cc1ccc(S(=O)(=O)c2nc(-c3cccs3)oc2NCc2cccnc2)cc1,-4.49% (inactive)
10,Nc1nnc(SCC(=O)Nc2ccc(F)c(Cl)c2)s1,-1.2% (inactive)
11,CC(Sc1ncn(-c2ccccc2)n1)C(=O)Nc1ccc(Cl)cc1 (stereo not drawn),7.31% (inactive)
12,CN(C)CCNc1oc(COc2ccc(F)cc2)nc1C#N,-4.45% (inactive)
13,CCOc1ccc(NC(=O)Cn2c(=O)n(-c3ccc(Cl)cc3)c(=O)c3c4c(sc32)CCC4)cc1,-5.81% (inactive)
14,COCC#Cc1cnc2c(c1)C(=O)N([C@@H](C)CO)C[C@@H](C)[C@H](CN(C)C(=O)c1cnccn1)O2,2.72% (inactive)
15,Cc1[nH]c2ccccc2c1C(=O)CSc1ccc2ccccc2n1,-16.4% (inactive)
16,COCC#Cc1cnc2c(c1)C(=O)N([C@H](C)CO)C[C@H](C)[C@H](CN(C)C(=O)CCN1CCCCC1)O2,6.72% (inactive)
17,Cc1cccc(NC(=O)CSc2nc3c(cc2C#N)CCCCC3)c1,90.8% (active)
18,C[C@@H]1CN([C@H](C)CO)C(=O)c2cc(-c3cncnc3)cnc2O[C@@H]1CN(C)Cc1ccc(Oc2ccccc2)cc1,9.54% (inactive)
19,COc1ccc(NC(=O)Nc2ccc3c(c2)[C@@H]2C[C@H](CC(=O)N[C@@H](C)c4ccccc4)O[C@@H](CO)[C@@H]2O3)cc1,-6.79% (inactive)
20,Cc1ccnc(NC(c2cccc([N+](=O)[O-])c2)c2ccc3ccc(C)nc3c2O)c1 (stereo not drawn),-13.9% (inactive)
21,C[C@@H]1CN([C@@H](C)CO)S(=O)(=O)c2ccc(C#CCC3CCCC3)cc2O[C@H]1CN(C)Cc1ccc(C(=O)O)cc1,-0.35% (inactive)
22,COc1cccc2cc(C(=O)C3C(=O)C(=O)N(CCN4CCOCC4)C3c3ccc(F)cc3)oc12 (stereo not drawn),4.69% (inactive)
